# In the library only some 21% were active in any assay of this set; here they are far more common.
# IL1B secr inh: inhibitors of inflammasome signaling (IL-1 beta secretion); THP-1 LPS/ATP IL-1B secretion, AlphaLISA, 16 h; active compounds read low; activity change, % at 57.5 µM; 360,000 compounds, 4.7% hits; in the data active = activity change below about -50%; inconclusive = mostly about -30% to -49%
#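 Secreted IL-1B measured by AlphaLISA bead assay after 16 h compound exposure of THP-1 cells; compounds (final up to 57.5 uM) added 1 h before LPS (250 ng/mL) and ATP (1.25 mM) stimulation; lower signal means less secretion.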
# TDP1 cell noCPT: qHTS for Inhibitors of human tyrosyl-DNA phosphodiesterase 1 (TDP1): qHTS in cells in absence of CPT | AID 686978, 2013 | 420,000 compounds, 15% hits | Potency, µM (doses to about 46.2 µM), for the others: at the top dose activity change, negative = growth inhibition, hits mostly inhibitors | DT40 Tdp1-/- hTDP1 cells, no CPT, ATP luminescence, 48 h; note: potency is the fitted concentration of half-maximal effect; nearly all actives have a fitted effect of over 55% in size
#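 Stably hTDP1-transfected Tdp1-null chicken DT40 cells were treated with library compounds minus camptothecin and grown for at least 48 hr at 37 °C, after which cellular ATP was quantified by luminescence.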
# Gal4-VP16 FLuc: inhibits Gal4-VP16 luciferase reporter, ROR gamma counter-screen | Drosophila S2 Gal4-VP16 UAS-luciferase, luminescence, 20 h | Potency, µM (series often up to 53.6 µM), for the others: at the highest dose activity, negative = inhibition, hits mostly inhibitors | 310,000 compounds, 3.5% hits;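 note: Gal4-VP16 expression switched on by copper sulfate through the metallothionein promoter; potency is the fitted concentration of half-maximal effect; nearly all actives have a fitted effect of over 50% in size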
# DT40 TDP1 CPT: DT40-hTDP1 cell growth loss with CPT. Potency, µM (doses to about 46.2 µM), for inactives: top-dose activity change, negative = growth inhibition, hits mostly inhibitors. chicken DT40 Tdp1-/-;hTDP1 cells + 20 nM CPT, ATP luminescence, 48 h. 420,000 compounds, 12% hits; note: potency is the fitted concentration of half-maximal effect; nearly all actives have a fitted effect of over 55% in size
#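 Chicken DT40 Tdp1-/- cells complemented with human TDP1, 400 cells/well, exposed to compounds plus 20 nM camptothecin for at least 48 h at 37 C; viability read as ATP content by CellTiter-Glo luminescence.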
# RORgamma inh: ROR gamma (mouse) transcription inhibition | P51450 | Drosophila S2 Gal4-RORgamma UAS-luciferase reporter, 20 h | Potency, µM (top dose mostly 53.6 µM), inactives show top-dose activity change, negative = inhibition, actives largely listed as inhibitors | 310,000 compounds, 5.4% hits | AID 2551; note: potency is the fitted concentration of half-maximal effect; nearly all actives have a fitted effect of over 60% in size
# Target sequence (P51450 whole entry, looked up, the tested form may be a part): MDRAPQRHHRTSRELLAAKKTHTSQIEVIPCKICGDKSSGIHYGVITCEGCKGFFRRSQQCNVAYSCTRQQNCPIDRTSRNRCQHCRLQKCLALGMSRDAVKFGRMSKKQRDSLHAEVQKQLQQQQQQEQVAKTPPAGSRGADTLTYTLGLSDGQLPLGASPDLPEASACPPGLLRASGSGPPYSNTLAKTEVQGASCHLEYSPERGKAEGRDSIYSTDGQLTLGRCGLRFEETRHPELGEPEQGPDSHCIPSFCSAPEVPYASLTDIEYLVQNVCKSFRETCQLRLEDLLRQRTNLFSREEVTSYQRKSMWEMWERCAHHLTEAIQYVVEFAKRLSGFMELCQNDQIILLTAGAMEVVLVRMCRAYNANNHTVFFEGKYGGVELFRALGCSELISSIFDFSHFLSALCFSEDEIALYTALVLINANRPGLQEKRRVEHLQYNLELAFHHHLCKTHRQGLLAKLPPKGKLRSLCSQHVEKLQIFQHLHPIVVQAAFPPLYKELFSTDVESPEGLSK
#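 Schneider cells (Drosophila), stable Gal4 DBD–ROR gamma + UAS-luc; 1 hr cmpd preincubation; Cu2+ induction 700 uM final; 20 hr ambient; luminescence.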
# ELG1 repair inh: ELG1-dependent DNA repair inhibition | 330,000 compounds, 2.3% hits | HEK293T ELG1-luciferase reporter, luminescence, 16 h; DNA damage induced by 5-fluorouridine | Potency, µM (highest dose often 46.1 µM), inactives show at the highest dose activity change, negative = inhibition, hits mostly inhibitors | AID 504467; note: potency is the fitted concentration of half-maximal effect; nearly all actives have a fitted effect of over 55% in size
#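 Quantitative HTS, concentration-response format. 2,000 cells/well co-treated with 5-fluorouridine and compound, 16 hr in 5% CO2 at 37 °C; ONE-Glo luminescence read after 30 min.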
# The depositor's hits bear a star; ? = inconclusive; · = no result given; [ ] = remark or other dose. Unless noted, calls come from the whole dose curve; as a rule, active = well fitted curve in the direction sought with a large enough effect; inconclusive = small, poorly fitted or top-dose-only effect, or another doubt; inactive = no such curve, though single readings can be large; an effect the other way counts as inactive or inconclusive. % is set by controls: 0 for no effect and ±100 for the full control effect.
SMILES,IL1B secr inh,TDP1 cell noCPT,Gal4-VP16 FLuc,DT40 TDP1 CPT,RORgamma inh,ELG1 repair inh
Cc1ccc(O)c(NC(=S)NC(=O)CC(C)C)c1,?,?,?,-7%,?,?
CCOC(=O)c1c(C)[nH]c(N=Nc2cccc(OC)c2)c1C,-67*,?,-16%,-5%,4µM*,?
COCCNC(=O)c1nn(-c2ccc(Cl)cc2)nc1CO,·,2%,·,-15%,·,·
O=C(NCc1ccc2c(c1)OCO2)c1cc(-c2ccncc2)nc2ccccc12,3,?,-7%,16µM*,25%,?
CCn1c(=O)c2ccccc2n(Cc2cccc(C)c2)c1=O,-3,-13%,4%,-11%,-5%,-7%
C(=C\c1nccc2c1[nH]c1ccccc12)/c1ccccc1,-2,15µM*,4µM*,?,1.6µM*,?
COc1cc(/C=N/n2nnnc2Nc2ccccc2)cc(OC)c1OC,?,18µM*,2%,15µM*,43%,23µM*
CCOc1ccc(CN2CCNC(=O)C2CC(=O)NCCc2ccccn2)cc1 (stereo unspecified),-25,0%,15%,-12%,-16%,0%
COc1ccc(C(=O)N2N=C(c3cccc(OC)c3)CC2(O)C(F)(F)F)cc1 (stereo unspecified),?,23µM*,-68%,?,11µM*,?
C#Cc1ccc2c(c1)C(=O)N(C)Cc1c(C(=O)OCCCOC(=O)c3ncn4c3CN(C)C(=O)c3cc(C#C)ccc3-4)ncn1-2,·,·,-6%,·,-13%,·
Cc1cccc(C(=O)NCC(=O)OCc2cc(=O)n3nc(CC(C)C)sc3n2)c1,·,-13%,·,-15%,·,·
CC1(C)CC(Nc2ccc(Nc3ccccc3)cc2)CC(C)(C)N1,-81*,4.6µM*,?,16µM*,?,-22%
CCc1ccc(S(=O)(=O)N(C(=O)Oc2ccccc2)c2ccc3oc(C)c(C(=O)OC)c3c2)cc1,·,2.9µM*,·,3.7µM*,·,·
COc1ccc2c(c1)CC(NC(=O)Nc1ccc(Br)c(C)c1)CO2 (stereo unspecified),·,-13%,·,-16%,·,·
CC(=O)c1cccc(Nc2c3c(nc4nc(-c5cccs5)nn24)CCCC3)c1,·,18µM*,·,?,·,·
O=C(c1ccc2c3n(nc2c1)-c1ccc(Cl)cc1CO3)N1CCCCC1,-1,?,9%,?,-11%,?
CCC1=C/C(=C/N(C)c2ccccc2)C(=O)S1,-6,?,21%,?,-22%,?
COc1ccccc1-c1nc(NCCN2CCOCC2)c2ccccc2n1,·,-28%,-14%,-28%,-30%,·
CCN(c1ccccc1)S(=O)(=O)c1ccc(C(=O)NCC(=O)Nc2ccc(F)c(F)c2F)cc1,-28,15µM*,·,15µM*,·,?
COc1ccccc1N(CC(=O)NCc1ccco1)S(=O)(=O)c1ccc(C)cc1,-85*,-2%,-1%,-21%,39%,-1%
CC(=O)c1c(C)[nH]c(C(=O)OCC(=O)NCc2ccccc2)c1C,54,?,·,?,·,·
Nc1cc(Cc2ccccc2)ccc1O,-25,?,·,23µM*,·,·
CC1Sc2ccc(S(=O)(=O)CCC(=O)N3CCN(c4cccc(Cl)c4)CC3)cc2NC1=O (stereo unspecified),0,7.3µM*,?,13µM*,24%,13µM*
COc1cc2oc3ccc(C#Cc4ccc(N)cc4)cc3c(=O)c2cc1OC,-23,?,·,?,·,·
COc1cccc2c1-c1c(O)cccc1C2=O,-20,4%,8%,3%,-16%[1.91 µM],0%
SMILES,IL1B secr inh,TDP1 cell noCPT,Gal4-VP16 FLuc,DT40 TDP1 CPT,RORgamma inh,ELG1 repair inh
Cc1cc(CNC(=O)COC(=O)c2ccc(Cl)c(N)c2)cc(C)c1O,4,-7%,·,1%,·,-2%
C/C(=N\NC(=S)NC(C)C)c1ccc(-n2ccnc2)cc1,-17,4.1µM*,6.3µM*,3.3µM*,5.6µM*,8%
CC1=C2CCCC[C@@]23C2C(=O)N(C)C(=O)[C@@H]2ON3OC1 (stereo partly specified),-11,5%,·,19%,·,·
COc1ccc(CCN2CC(C(=O)NCc3cn(C)nc3C)CCC2=O)cc1 (stereo unspecified),-5,7%,·,3%,·,·
COc1ccc(O)c(/C=N/Nc2nc(C)cc(-c3ccccc3)n2)c1,33,?,·,?,·,·
COc1ccc(NC(=O)Cn2ccn(-c3ccc(C)c(C)c3)c(=O)c2=O)cc1Cl,·,-7%,·,-10%,·,·
O=C(NC1CCS(=O)(=O)C1)Oc1ccccc1 (stereo unspecified),18,26µM*,-10%,?,-23%,-3%
O=C(NC1CCCc2c1cnn2-c1ccccc1F)c1ccccc1N1CCOCC1 (stereo unspecified),?,13µM*,-3%,16µM*,2%,-4%
C[C@H](c1ccccc1)N1C[C@@H](COCc2ccccc2)Oc2cc(N3CCC[C@@H]3CO)ccc2S1(=O)=O,-22,21µM*,·,?,·,·
COCCOC(=O)c1[nH]c2c(c1C)C(=O)CC(c1ccccc1)C2 (stereo unspecified),36,0.92µM*,1%,0.65µM*,?,?
COC[C@H]1OC=C[C@@H](OC)[C@@H]1OC,·,·,-7%,·,3%,·
CCCCCCCCCCCn1nnnc1N,-2,2%,·,2%,·,·
CCOc1ccc(-c2cc(C(=O)N3CCN(C)CC3)c3ccccc3n2)cc1,-3,?,?,?,30%,?
CC(C)n1c(=S)[nH]c2cc(Cl)ccc21,19,?,20µM*,-19%,?,-6%
C[C@H](CO)N1C[C@H](C)[C@@H](CN(C)Cc2ccccc2)Oc2c(NC(=O)C3CCCCC3)cccc2C1=O,-72*,?,·,?,·,-2%
Cc1cc(C(=O)CSc2n[nH]c(N)n2)c(C)n1-c1cccc(F)c1,-15,?,2%,?,?,?
CN1CCCN(C(=O)c2cc(-c3cccc4ccccc34)nc3ccccc23)CC1,-63*,21µM*,-6%,16µM*,-10%,-22%
COc1ccc(CN2CCN(Cc3csc(C(C)=O)c3)CC2CCO)c(C)c1C (stereo unspecified),-16,10µM*,5%,-10%,38%,?
COc1ccc(C(=O)NNC(=O)Cc2nc3nc(C)cc(C)n3n2)cc1,-2,8%,-2%,19%,-13%,9%
N#Cc1ccc(-c2nc3ccc(Cl)cn3c2Cc2cccc(F)c2)cc1,0,?,·,?,·,·
